Screening results deposited in PubChem by several laboratories.
Shown are actives, neighbours in structure and some others; about 4.8% of the full set was active somewhere.
Mdm2 MdmX PPI – inhibitors of human Mdm2/MdmX interaction; SaOS-2 split-luciferase Mdm2/MdmX complementation, luminescence; inhibition, % at 8 µM; actives 3% (n = 330,000);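 active = inhibition of at least 50% at 8 µM in the primary screen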
Beta apoptosis – blocks beta cell apoptosis. INS-1E cytokine-induced death, ATP luminescence, 48 h; percent of positive-control rescue, neutral wells zero. protection from apoptosis, % (test concentration not listed). actives 0.8% (n = 300,000). AID 435005;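 active = Every replicate reaches about 75%, or at least half do and their mean reaches it too, limit read from the data; inconclusive = At least half of replicates reach the limit but their mean does not; inactive = Under half of replicates reach the limit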;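 also: 0% = cytokine-treated negative control wells and 100% = positive control rescue; higher means more ATP so stronger rescue from cytokine killing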
Calb FLC – C. albicans growth modulation with fluconazole; actives 0.57% (n = 300,000); growth inhibition, % (no concentration beside the values); C. albicans CaCi-2 (fluconazole-resistant clinical isolate) + fluconazole, Alamar Blue growth, 48 h;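 active = growth inhibition above about 58% in most replicates, limit read from the data, passing the limit was not always enough; inconclusive = exactly half the replicates above a set limit; inactive = most replicates below a set limit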;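 also: all wells also contain fluconazole at 8 µg/ml as a sub-toxic cotreatment; 0% = median of DMSO wells and 100% = median of geldanamycin control wells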
MPTP inh – blocks calcium-induced mitochondrial swelling; AID 602449; isolated mouse mitochondria, Ca2+ swelling absorbance, 30 min; actives 1.4% (n = 360,000); inhibition, % at 10 µM;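 active = inhibition of 50% or more, scaled per plate between neutral and stimulator controls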;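 also: 0% = DMSO wells given calcium and 100% = 1 mM EGTA wells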
CSC inhib – blocks cancer stem cells. cancer stem cell-like cells viability, luminescence. actives 1.1% (n = 300,000). inhibition, % at 7.5 µM; in the data active = inhibition above about 75%; inconclusive = no clear call, values can overlap the other calls; tested in HMLE shEcad cells
Rh123 counter – Rhodamine 123 counter-screen of mitochondrial pore hits; inhibition, % at 10 µM; shares compounds with MPTP inh; actives 78% (n = 5,000); isolated mitochondria, membrane potential, Rhodamine 123 fluorescence; in the data active = inhibition above about 22%;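 also: 0% = DMSO vehicle and 100% = positive control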
MPTP abs DR – MPTP inhibition, dose response swelling confirmation | shares compounds with MPTP inh | isolated mitochondria swelling, absorbance | IC50, µM | actives 58% (n = 780); in the data active = IC50 below about 20 µM
MPTP counter DR – counter-screen for mitochondrial permeability transition pore inhibitors, dose response | shares compounds with MPTP inh | isolated mitochondria counterscreen, fluorescence read-out | IC50, µM | actives 49% (n = 780) | AID 651564; in the data active = IC50 below about 80 µM
Starred values were filed as active, the others as inactive; i = inactive; ? = inconclusive; . = no result given.

SMILES	Mdm2 MdmX PPI	Beta apoptosis	Calb FLC	MPTP inh	CSC inhib	Rh123 counter	others
Cc1cccc(NC(=O)CSc2nc(=O)n(CCN3CCOCC3)c3c2CCCC3)c1C	-4	.	5	3	-13	.
CCCn1c(SCC(=O)Nc2nc3c(s2)CCCC3)nc2c1c(=O)n(C)c(=O)n2C	40	-28	1	85*	-9	33*
Cc1ccccc1NC(=O)c1cccc(NC(=O)c2c(C(=O)O)cccc2[N+](=O)[O-])c1	21	-6	3	2	-6	.
CCC(=O)N1CCN(c2ccc(NC(=O)c3ccc([N+](=O)[O-])o3)cc2Cl)CC1	.	.	1	1	.	.
CCc1nnc(NC(=O)c2cccc(S(=O)(=O)N3CCN(C)CC3)c2)s1	.	.	.	-1	.	.
CCCCN1Cc2cc(C(=O)c3cc(OC)ccc3O)cnc2NC1=O	31	-8	-5	2	4	.
COc1cc(C(O)c2nc(-c3cc(F)cc(F)c3)cs2)ccc1F (stereo not given)	.	.	.	4	.	.
CCN1CCN(C(=S)Nc2cccc(C(F)(F)F)c2)CC1	35	-8	-1	36	-2	.
COc1cccc(NC(=O)CSc2ncnc3c2cnn3Cc2ccccc2)c1	5	-8	-14	55*	12	40*
CCCCNC(=O)C1(NC(=O)Nc2ccc(C)cc2)CCCCC1	-8	-3	-43	-2	-8	.
CC(CN(C)C)CN1c2ccccc2Sc2ccccc21 (stereo not given)	40	.	.	77*	7	-11	MPTP abs DR=7.1*;MPTP counter DR=>80
N=C1C(c2nc3ccccc3s2)=C(O)CN1NC(=O)c1c[nH]c2ccccc12	4	-8	?	1	2	.
FC(F)Oc1ccc(NC(=S)NCC2COc3ccccc3O2)cc1 (stereo not given)	17	-7	-36	85*	14	98*
Cc1ccc(C(=O)Nc2ccc(Br)c(C(F)(F)F)c2)cc1	-27	3	9	94*	37	83*
CCCC(=O)N1CCCC1(C)C(=O)NCCc1ccccn1 (stereo not given)	.	.	.	-1	.	.
COCCN(CCOC)Cc1cc(=O)oc2cc(C)cc(C)c12	.	.	.	0	.	.
O=C1c2cc(Cl)ccc2OC2(CCNCC2)C12CC(c1ccccc1)=NO2 (stereo not given)	45	-5	-11	71*	10	-16	MPTP abs DR=8.9*;MPTP counter DR=>80
CC(=O)Nc1ccc(NC(=O)C(C)OC(=O)C2CCCCC2)cc1 (stereo not given)	16	-7	.	2	.	.
CCOc1cc(Cl)c(S(=O)(=O)NCCCn2ccnc2)cc1Cl	9	30	9	5	18	.
COc1ccc(C(O)Cn2c(=N)n(CCCN(C)C)c3ccccc32)cc1 (stereo not given)	27	-4	-5	80*	1	-5
CCN(CC)C(=O)c1cccc(-c2csc(C(O)(c3ccccc3)C(F)(F)F)n2)c1 (stereo not given)	.	.	.	-4	.	.
Cc1ccc(C)c(NC(=S)NCCSc2ccc(Cl)cc2)c1	13	-3	-22	76*	17	90*
CC(C)(C)C(=O)Nc1ccc(Sc2ccc([N+](=O)[O-])cc2)cc1	2	1	28	96*	-21	93*
Cc1cccc(NC(=O)c2sc(C)nc2C)c1	-12	0	-4	-1	6	.
O=C(COc1cc(Cl)c(Cl)cc1Cl)Nc1ccncc1	-5	-4	9	76*	18	88*
O=C(NC1CCCc2c1cnn2-c1cc(F)cc(F)c1)c1ccccn1 (stereo not given)	5	2	12	1	-16	.
c1ccc(CNc2ncnc3scc(-c4cccs4)c23)nc1	24	21	-21	72*	-13	57*
COc1ccc(S(=O)(=O)N2CCc3ccccc32)cc1C(=O)NC1(C)CCS(=O)(=O)C1 (stereo not given)	-4	-7	.	0	.	.
CCCc1cc(C(=O)N2CCCC(Nc3ccc(C)c(C)c3)C2)n(C)n1 (stereo not given)	17	0	-9	0	-7	.
